Screening results (PubChem)
An excerpt weighted towards active compounds, which were near 2.5% of everything screened.
luminol inh ctr: counter-screen for Nox1 inhibitors: inhibitors of luminol chemiluminescence | HRP/luminol/H2O2 chemiluminescence counterscreen | inhibition, % at 6.7 µM | 16,000 compounds, 0.4% hits | AID 1823, 2009; note: reference of the scale not given here
KOR antag MB: antagonists of human kappa opioid receptor OPRK1, Maybridge library; Kappa-type opioid receptor (Homo sapiens), P41145; OPRK1 cells, antagonist mode, fluorescence readout; inhibition, % at 9 µM; 16,000 compounds, 0.4% hits; in the data active = inhibition above about 50%
Nox1 inhibitor: inhibitors of human NADPH oxidase 1 (Nox1). AID 1792, 2009. HT29 cells, luminol chemiluminescence ROS. Q9Y5S8. 16,000 compounds, 0.81% hits. inhibition, % at 6.7 µM
NOTCH agonist: agonists of NOTCH signaling; activation, % at 2.5 µM; NOTCH signaling luciferase reporter cells, luminescence; 15,000 compounds, 0.4% hits; in the data active = activation above about 2.2%
PME-1 Maybridge: inhibitors of human PME-1 in Maybridge library; Protein phosphatase methylesterase 1 (Homo sapiens), Q9Y570; recombinant PME-1, FP-Rh probe fluorescence polarization; inhibition, % at 9 µM; 16,000 compounds, 0.5% hits; AID 2291, 2010; in the data active = inhibition above about 30%
Target sequence (Q9Y570 whole entry, looked up): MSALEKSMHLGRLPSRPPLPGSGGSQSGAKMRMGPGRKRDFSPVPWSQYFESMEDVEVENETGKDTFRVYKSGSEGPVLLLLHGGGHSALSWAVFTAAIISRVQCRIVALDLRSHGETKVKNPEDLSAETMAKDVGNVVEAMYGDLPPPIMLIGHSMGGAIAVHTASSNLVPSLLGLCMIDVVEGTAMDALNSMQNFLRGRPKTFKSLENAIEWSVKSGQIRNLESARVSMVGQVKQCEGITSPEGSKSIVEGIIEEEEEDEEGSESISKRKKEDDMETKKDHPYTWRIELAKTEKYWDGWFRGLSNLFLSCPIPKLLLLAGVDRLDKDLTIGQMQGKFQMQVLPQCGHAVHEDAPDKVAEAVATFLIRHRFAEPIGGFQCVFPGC
Each line names hits and unclear results; the compound was inactive in the other large screens. Cut-off read from the data, not from the text of the source, unless noted: active = inhibition above about 75%; inactive = the rest.

CCCOc1ccc(NC(C)=O)cc1	NOTCH agonist 5.0
COCCCNC(=S)NNC(=S)Nc1ccccc1	Nox1 inhibitor 90.8
CC(=O)Oc1ccc(OC(C)=O)c2c1C(=O)c1ccccc1C2=O	PME-1 Maybridge 84.9
COc1ccc(/C=C(\C#N)S(=O)(=O)c2ccccc2Cl)s1	none
CCOC(=O)C1=C(Nc2ccc(OC(C)=O)cc2)C(=O)N(C(C)(C)C)C1	Nox1 inhibitor 83.5
Nc1ccc(C(=O)O)c2c(C(=O)O)cccc12	PME-1 Maybridge 48.6
O=C(NNc1nc(-c2cccs2)ns1)c1cccc(C(F)(F)F)c1	Nox1 inhibitor 104.4
O=C(O)c1ccccc1C(=O)c1ccc(Sc2ccccc2)c([N+](=O)[O-])c1	none
COc1cc2c(cc1OC)C(C)N(C(=O)c1sc(-c3cnccn3)nc1C)CC2 (configuration not stated)	none
O=C(Cn1nnc2ccccc21)NC1Cc2ccccc2C1	none
CC(=O)c1ccc(Sc2cccc(C(F)(F)F)c2)c([N+](=O)[O-])c1	PME-1 Maybridge 31.7
CCN(CC)c1ccc(/C=C/c2ccc([N+](=O)[O-])cc2C#N)cc1	KOR antag MB 68.8
N#C/C(=C\N1CCN(Cc2ccccc2)CC1)S(=O)(=O)c1ccc(Cl)cc1	none
FC(F)(F)c1nnc(Nc2cccnc2)s1	NOTCH agonist 4.5
CN(C)/C=C(\C#N)c1ccccn1	none
O=[N+]([O-])c1cccc(C2N=C(c3ccc(Cl)cc3)NN2)c1 (configuration not stated)	none
O=C1Nc2ccccc2/C1=C\c1c[nH]c2ccccc12	PME-1 Maybridge 34.5
CC1(C)OC(=O)C(=Cc2c[nH]c3ccccc23)C(=O)O1	none
CC(=O)c1sc2nc(-c3cccs3)cc(C(F)(F)F)c2c1N	KOR antag MB 88.6
O=S(=O)(Cc1ccc(F)cc1)Cc1noc(-c2ccc(F)cc2Cl)n1	NOTCH agonist 2.3
CCOC(=O)c1ccc(NC(=O)/C(C)=C/C(=O)O)cc1	none
COc1ccc(SCCc2nnc(-c3ccccc3)o2)cc1	none
Cc1onc(-c2ccccc2)c1CNS(=O)(=O)c1cnn(-c2ccccc2)c1C	KOR antag MB 106.3
C=C1SC(=Nc2cccc(OC)c2)N(C(=O)c2ccc(Cl)cc2)C1(C)C	none
COC(=O)c1ccsc1NC(=O)CN1CCN(S(=O)(=O)c2ccc(Cl)cc2)CC1	none
CC1=[N+](C)c2cc(C(F)(F)F)ccc2C1(C)C	none
CS(=O)(=O)/C(C#N)=C\c1ccc(Cl)s1	KOR antag MB 57.3
CC(=O)Nc1cccc(OCCOc2cccc(NC(C)=O)c2)c1	none
CCOC(=O)C(=CNNc1ccnc2cc(Cl)ccc12)C(=O)OCC	Nox1 inhibitor 83.7
COC(=O)c1c(-c2c(Cl)cccc2Cl)noc1NC(=O)NN(C)C	none
O=C(Nc1ccc([N+](=O)[O-])cc1)Nc1csc(-c2cccnc2)n1	KOR antag MB 51.8
Cc1cc(C)c2c(N)c(C(=O)Nc3nnc(-c4cccs4)s3)sc2n1	none
Nc1nc(SCC(=O)c2cc(-c3ccccc3)no2)ncc1C(=O)O	none
CSc1nnc(SCC(=O)N2CCC(C(F)(F)F)CC2)s1	NOTCH agonist 2.7
Fc1ccc(CCc2ccc(F)cc2)cc1	none
COC(=O)c1ccc(S(=O)(=O)NNC(=O)c2c(O)c3sccc3[nH]c2=O)n1C	luminol inh ctr 78.4
COCCCNC(=S)Nc1ccc(C)cc1	none
COc1ccc(-c2nc3cc4c(cc3o2)Oc2ccccc2N4)cc1	KOR antag MB 79.2
COc1cc2ncnc(Nc3cccc(Cl)c3)c2cc1OC	none
CCN(CC)c1ccc(C#N)cc1	none
CSc1cccc(NC(=S)NNC(=O)Cc2c(C)cc(C)cc2C)c1	none
COC(=O)c1ccc(S(=O)(=O)NNc2c(Cl)cncc2Cl)n1C	none
CN1CCN(S(=O)(=O)Cc2cccc(C(F)(F)F)c2)CC1	none
Cc1nnsc1C(=O)N1CCC(C(F)(F)F)CC1	none
CC(C)(C)OC(=O)N[C@@H](Cc1ccccc1)c1n[nH]c(=S)n1CC1CCCO1 (some centres not stated)	luminol inh ctr 97.3
O=c1c(Nc2ccc(OC(F)(F)F)cc2)c(Nc2ccc(OC(F)(F)F)cc2)c1=O	PME-1 Maybridge 30.2
COc1ccc(OS(=O)(=O)c2sc(Br)cc2Br)cc1	KOR antag MB 52.5
CCOC(=O)c1cnn(C(=O)c2snnc2C)c1N	none
COc1cc2ncnc(NNS(=O)(=O)c3cc(C)c(Cl)cc3C)c2cc1OC	Nox1 inhibitor 100.8, PME-1 Maybridge 31.9
COc1cc2c(cc1OC)C(C)N(C(=O)c1sc3ccccc3c1Cl)CC2 (configuration not stated)	PME-1 Maybridge 51.9
